Experimental data from PubChem BioAssay (EPA / NIEHS).
Some structures have more than one record in an assay (separate samples or runs), and their calls can disagree. Activity calls are given as the source filed them. How the source made its calls: active means hit-call score of the fitted dose curve at least 0.9, where 1 is the maximum; inactive means score below 0.9.

What was measured:
Settings in all cases: mRNA level, 48 h; actives raise or lower the signal
[1] = read-out: ABC Transporter (ABCB1), ABCB1 (gene 5243); experiment: LTEA_HepaRG_ABCB1: Life Technologies and Expression Analysis (LTEA) Assay for ABC Transporter (ABCB1) using HepaRG (AID 2283460)
How it was run: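 ABCB1 transcript level measured by TaqMan qRT-PCR against three housekeeping genes after 48 h chemical exposure of differentiated HepaRG cells. Top concentration 100 uM, half-log steps, eight points, 0.5% DMSO vehicle; bidirectional fit relative to DMSO.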

[2] = read-out: growth arrest and DNA damage 45 (GADD45B), GADD45B (gene 4616); experiment: LTEA_HepaRG_GADD45B: Life Technologies and Expression Analysis (LTEA) Assay for growth arrest and DNA damage 45 (GADD45B) using HepaRG (AID 2283461)
How it was run: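 Differentiated HepaRG cells, plated 48 h then switched to serum-free induction medium, were exposed 48 h in duplicate to eight half-log concentrations from 100 uM in 0.5% DMSO; mRNA quantified by qRT-PCR, normalized to ACTB/GAPDH/POLR2A, bidirectional fit versus DMSO.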

[3] = read-out: ABC Transporter (ABCC3), ABCC3 (gene 8714); experiment: LTEA_HepaRG_ABCC3: Life Technologies and Expression Analysis (LTEA) Assay for ABC Transporter (ABCC3) using HepaRG (AID 2283462)
How it was run: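 HepaRG cells in serum-free induction medium were exposed for 48 h in duplicate to 8-point half-log concentrations topping at 100 uM in 0.5% DMSO. ABCC3 mRNA was measured by qRT-PCR normalized to ACTB, GAPDH and POLR2A, with bidirectional fitting versus DMSO.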

[4] = read-out: ABC Transporter (ABCC2), ABCC2 (gene 1244); experiment: LTEA_HepaRG_ABCC2: Life Technologies and Expression Analysis (LTEA) Assay for ABC Transporter (ABCC2) using HepaRG (AID 2283464)
How it was run: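 HepaRG cells were plated 48 h, switched to serum-free induction medium, then exposed in duplicate for 48 h to 8 concentrations (top 100 uM, half-log steps, 0.5% DMSO). ABCC2 mRNA was measured by qRT-PCR normalized to ACTB/GAPDH/POLR2A; bidirectional fitting versus DMSO.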

[5] = read-out: Broad substrate specificity ATP-binding cassette transporter ABCG2 (Homo sapiens) (UniProt Q9UNQ0); experiment: LTEA_HepaRG_ABCG2: Life Technologies and Expression Analysis (LTEA) Assay for ABC Transporter (ABCG2) using HepaRG (AID 2283465)
How it was run: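 ABCG2 transcript was quantified by TaqMan qRT-PCR against three housekeeping genes in HepaRG cells. Cells were treated in duplicate for 48 h across an 8-point half-log series up to 100 uM, with 0.5% DMSO vehicle. Gain or loss versus DMSO was fit.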

[6] = read-out: ATP-citrate lyase (ACLY), ACLY (gene 47); experiment: LTEA_HepaRG_ACLY: Life Technologies and Expression Analysis (LTEA) Assay for ATP-citrate lyase (ACLY) using HepaRG (AID 2283466)
How it was run: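 ACLY mRNA quantified by qRT-PCR on Fluidigm arrays against three housekeeping genes, after 48 h chemical treatment of HepaRG cells (top concentration 100 uM, half-log steps, 0.5% DMSO vehicle). Up- or down-regulation fitted relative to DMSO.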

[7] = read-out: Peroxisomal acyl-coenzyme A oxidase 1 (ACOX1) gene, ACOX1 (gene 51); experiment: LTEA_HepaRG_ACOX1: Life Technologies and Expression Analysis (LTEA) Assay for Peroxisomal acyl-coenzyme A oxidase 1 (ACOX1) gene using HepaRG (AID 2283467)
How it was run: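 ACOX1 transcript levels were quantified by TaqMan qRT-PCR against three housekeeping genes after 48 h chemical exposure of differentiated human HepaRG cells. Exposure used eight half-log steps topping at 100 uM, 0.5% DMSO vehicle, in duplicate. Bidirectional curve fits were made relative to DMSO.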

[8] = read-out: Alkaline Phosphatase, Placental (ALPP) gene, ALPP (gene 250); experiment: LTEA_HepaRG_ALPP: Life Technologies and Expression Analysis (LTEA) Assay for Alkaline Phosphatase, Placental (ALPP) gene using HepaRG (AID 2283468)
How it was run: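 Differentiated human HepaRG cells were plated and cultured 48 h, then exposed in duplicate for 48 h in serum-free induction medium to eight half-log concentrations from 100 uM in 0.5% DMSO. ALPP mRNA was measured by TaqMan qRT-PCR, normalized to ACTB, GAPDH, POLR2A.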

[9] = read-out: Bcl-2 (BAD) gene, BAD (gene 572); experiment: LTEA_HepaRG_BAD: Life Technologies and Expression Analysis (LTEA) Assay for Bcl-2 (BAD) gene using HepaRG (AID 2283469)
How it was run: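 Read-out: qRT-PCR of BAD mRNA, normalized to three housekeeping genes. Human HepaRG cultures got 48 h chemical exposure in 0.5% DMSO, duplicate eight-point half-log series topping at 100 uM. Gain or loss of signal fitted versus DMSO vehicle.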

[10] = read-out: Bcl-2 (BAX) gene, BAX (gene 581); experiment: LTEA_HepaRG_BAX: Life Technologies and Expression Analysis (LTEA) Assay for Bcl-2 (BAX) gene using HepaRG (AID 2283470)
How it was run: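 Human HepaRG cells treated in duplicate for 48 h across eight concentrations (max 100 uM, 0.5% DMSO); BAX expression measured by qRT-PCR.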

[11] = read-out: adenosine kinase (ADK) gene, ADK (gene 132); experiment: LTEA_HepaRG_ADK: Life Technologies and Expression Analysis (LTEA) Assay for adenosine kinase (ADK) gene using HepaRG (AID 2283471)
How it was run: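 Following 48 h exposure of HepaRG cells in 0.5% DMSO (top concentration 100 uM, duplicate wells), ADK mRNA induction or suppression was measured by qRT-PCR, normalised to ACTB/GAPDH/POLR2A, and fitted bidirectionally relative to vehicle.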

[12] = read-out: Alpha-fetoprotein (AFP) gene, AFP (gene 174); experiment: LTEA_HepaRG_AFP: Life Technologies and Expression Analysis (LTEA) Assay for Alpha-fetoprotein (AFP) gene using HepaRG (AID 2283472)
How it was run: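 Measures AFP mRNA change in HepaRG after 48 h chemical exposure (8 half-log concentrations, highest 100 uM, 0.5% DMSO). Fold change relative to DMSO, fitted in both directions.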

[13] = read-out: Apolipoprotein A-V (APOA5) gene, APOA5 (gene 116519); experiment: LTEA_HepaRG_APOA5: Life Technologies and Expression Analysis (LTEA) Assay for Apolipoprotein A-V (APOA5) gene using HepaRG (AID 2283474)
How it was run: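 Differentiated human HepaRG cells were exposed in duplicate for 48 h to eight half-log concentrations from 100 uM in 0.5% DMSO. APOA5 mRNA was quantified by TaqMan qRT-PCR, normalized to ACTB, GAPDH and POLR2A, and fitted bidirectionally against DMSO.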

[14] = read-out: Apoptosis regulator Bcl-2 (Homo sapiens) (UniProt P10415); experiment: LTEA_HepaRG_BCL2: Life Technologies and Expression Analysis (LTEA) Assay for Bcl-2 gene using HepaRG (AID 2283475)
How it was run: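 Each chemical was tested in duplicate on HepaRG cultures held in serum-free induction medium for 48 h, highest concentration 100 uM with half-log dilutions. Transcript levels came from multiplexed qRT-PCR, normalised to housekeeping genes; activity was scored in either direction relative to DMSO.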

[15] = read-out: Bcl-2 (BID) gene, BID (gene 637); experiment: LTEA_HepaRG_BID: Life Technologies and Expression Analysis (LTEA) Assay for Bcl-2 (BID) gene using HepaRG (AID 2283476)
How it was run: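 Assay used HepaRG hepatic cells treated 48 h in serum-free medium with half-log dilutions from 100 uM. Endpoint: BID mRNA, qRT-PCR, normalized to ACTB/GAPDH/POLR2A.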

Caspase-3 (Homo sapiens) = Caspase-3 (Homo sapiens) (UniProt P42574); experiment: LTEA_HepaRG_CASP3: Life Technologies and Expression Analysis (LTEA) Assay for cysteine-aspartic acid protease (CASP3) using HepaRG (AID 2283477)
Caspase-3 (Homo sapiens), sequence (P42574 whole entry, looked up): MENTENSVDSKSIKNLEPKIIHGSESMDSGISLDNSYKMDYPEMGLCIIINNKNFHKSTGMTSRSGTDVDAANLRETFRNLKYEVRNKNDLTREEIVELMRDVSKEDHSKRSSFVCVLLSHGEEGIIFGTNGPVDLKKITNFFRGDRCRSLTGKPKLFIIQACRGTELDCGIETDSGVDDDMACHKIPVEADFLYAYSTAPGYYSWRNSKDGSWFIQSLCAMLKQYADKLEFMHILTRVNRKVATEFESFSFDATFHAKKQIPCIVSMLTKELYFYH
How it was run: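 Differentiated human HepaRG cells in serum-free induction medium were exposed 48 h to 8-point half-log concentrations from 100 uM (0.5% DMSO vehicle). CASP3 mRNA was measured by qRT-PCR, normalised to ACTB, GAPDH and POLR2A, with bidirectional fitting against DMSO.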

[16] = read-out: Cytochrome P450 (CYP24A1), CYP24A1 (gene 1591); experiment: LTEA_HepaRG_CYP24A1: Life Technologies and Expression Analysis (LTEA) Assay for Cytochrome P450 (CYP24A1) using HepaRG (AID 2283478)
How it was run: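 Differentiated HepaRG cells, pre-cultured 48 h, were exposed in duplicate for 48 h in serum-free induction medium to 8 half-log concentrations (top 100 uM, 0.5% DMSO). CYP24A1 mRNA was quantified by TaqMan qRT-PCR, normalized to ACTB/GAPDH/POLR2A, fitted bidirectionally versus DMSO.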

[17] = read-out: Cytochrome P450 (CYP1A2), CYP1A2 (gene 1544); experiment: LTEA_HepaRG_CYP1A2: Life Technologies and Expression Analysis (LTEA) Assay for Cytochrome P450 (CYP1A2) using HepaRG (AID 2283479)
How it was run: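 Differentiated human HepaRG cells in serum-free induction medium were exposed in duplicate for 48 h to 8-point half-log concentrations up to 100 uM in 0.5% DMSO. CYP1A2 mRNA measured by qRT-PCR, normalized to ACTB, GAPDH, POLR2A; bidirectional fit vs DMSO.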

BCL2L11 (gene 10018) = experiment: LTEA_HepaRG_BCL2L11: Life Technologies and Expression Analysis (LTEA) Assay for Bcl-2 (BCL2L11) gene using HepaRG (AID 2283473)
How it was run: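 Differentiated human HepaRG cells in serum-free induction medium were exposed in duplicate for 48 h to eight concentrations (top 100 uM, half-log steps, 0.5% DMSO). BCL2L11 mRNA was quantified by TaqMan qRT-PCR, normalized to ACTB/GAPDH/POLR2A, bidirectional fit versus DMSO.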

[18] = read-out: ABC Transporter (ABCB11), ABCB11 (gene 8647); experiment: LTEA_HepaRG_ABCB11: Life Technologies and Expression Analysis (LTEA) Assay for ABC Transporter (ABCB11) using HepaRG (AID 2283463)
How it was run: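 ABCB11 transcript levels quantified by TaqMan qRT-PCR against three housekeeping genes after 48 h chemical exposure of HepaRG cultures. Concentrations up to 100 uM in half-log steps, 0.5% DMSO vehicle; both induction and suppression scored.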

Broad substrate specificity ATP-binding cassette transporter ABCG2 (Homo sapiens), sequence (Q9UNQ0 whole entry, looked up): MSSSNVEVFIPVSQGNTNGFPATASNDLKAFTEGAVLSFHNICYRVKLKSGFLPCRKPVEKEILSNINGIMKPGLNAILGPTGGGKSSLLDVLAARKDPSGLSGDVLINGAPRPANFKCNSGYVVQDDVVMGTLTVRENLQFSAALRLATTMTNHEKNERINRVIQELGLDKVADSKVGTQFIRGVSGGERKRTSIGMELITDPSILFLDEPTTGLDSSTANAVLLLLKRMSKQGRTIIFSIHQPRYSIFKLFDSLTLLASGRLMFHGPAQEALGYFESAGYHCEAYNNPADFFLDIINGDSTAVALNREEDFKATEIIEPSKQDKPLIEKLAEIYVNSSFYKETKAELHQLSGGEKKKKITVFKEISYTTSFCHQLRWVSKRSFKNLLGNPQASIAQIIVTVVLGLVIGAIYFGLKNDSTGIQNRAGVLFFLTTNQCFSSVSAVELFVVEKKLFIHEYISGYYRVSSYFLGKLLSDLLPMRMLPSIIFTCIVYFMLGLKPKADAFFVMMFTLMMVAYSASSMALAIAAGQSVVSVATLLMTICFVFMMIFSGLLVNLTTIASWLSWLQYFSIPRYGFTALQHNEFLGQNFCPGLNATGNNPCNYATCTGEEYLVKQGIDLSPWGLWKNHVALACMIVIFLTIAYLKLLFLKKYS
Apoptosis regulator Bcl-2 (Homo sapiens), sequence (P10415 whole entry, looked up): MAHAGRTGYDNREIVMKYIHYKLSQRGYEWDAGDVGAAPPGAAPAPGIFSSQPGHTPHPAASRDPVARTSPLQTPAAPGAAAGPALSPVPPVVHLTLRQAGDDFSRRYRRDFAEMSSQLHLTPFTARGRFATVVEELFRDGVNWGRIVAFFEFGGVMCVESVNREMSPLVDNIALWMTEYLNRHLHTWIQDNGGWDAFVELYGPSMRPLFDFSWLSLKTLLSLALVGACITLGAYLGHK

SMILES: Cc1[nH]c(=O)n(C(C)(C)C)c(=O)c1Cl
- outcome [1]: inactive
- outcome [2]: inactive
- outcome [3]: inactive
- outcome [4]: inactive
- outcome [5]: inactive
- outcome [6]: inactive
- outcome [7]: inactive
- outcome [8]: inactive
- outcome [9]: inactive
- outcome [10]: inactive
- outcome [11]: inactive
- outcome [12]: inactive
- outcome [13]: inactive
- outcome [14]: inactive
- outcome [15]: inactive
- outcome (Caspase-3 (Homo sapiens)): inactive
- outcome [16]: inactive
- AC50 [17]: 36.2 µM (active)

SMILES: Oc1cc(Cl)ccc1Oc1ccc(Cl)cc1Cl
- outcome [1]: inactive
- outcome [2]: inactive
- outcome [3]: inactive
- outcome [4]: inactive
- outcome [5]: inactive
- outcome [6]: inactive
- outcome [7]: inactive
- outcome [8]: inactive
- outcome [9]: inactive
- outcome [10]: inactive
- outcome [11]: inactive
- AC50 [12]: 51 µM (active)
- outcome [12]: inactive
- outcome [14]: inactive
- AC50 [15]: 10.1 µM (active)
- outcome [15]: inactive
- outcome (Caspase-3 (Homo sapiens)): inactive
- outcome [16]: inactive
- outcome [17]: inactive

SMILES: CNC(=O)/C=C(\C)OP(=O)(OC)OC
- outcome [1]: inactive
- outcome [2]: inactive
- outcome [3]: inactive
- outcome [4]: inactive
- outcome [5]: inactive
- outcome [6]: inactive
- outcome [7]: inactive
- outcome [8]: inactive
- outcome [9]: inactive
- outcome [10]: inactive
- outcome [11]: inactive
- outcome [12]: inactive
- outcome (BCL2L11 (gene 10018)): inactive
- outcome [13]: inactive
- outcome [14]: inactive
- outcome [15]: inactive
- outcome (Caspase-3 (Homo sapiens)): inactive
- outcome [16]: inactive
- outcome [17]: inactive

SMILES: CCc1ccc(C(=O)NN(C(=O)c2cc(C)cc(C)c2)C(C)(C)C)cc1
- AC50 [1]: 13.3 µM (active)
- outcome [2]: inactive
- outcome [3]: inactive
- outcome [4]: inactive
- AC50 [5]: 50 µM (active)
- outcome [6]: inactive
- outcome [7]: inactive
- AC50 [8]: 50 µM (active)
- outcome [9]: inactive
- outcome [10]: inactive
- outcome [11]: inactive
- AC50 [12]: 50 µM (active)
- outcome (BCL2L11 (gene 10018)): inactive
- outcome [14]: inactive
- outcome [15]: inactive
- outcome (Caspase-3 (Homo sapiens)): inactive
- outcome [16]: inactive
- outcome [17]: inactive

SMILES: CCC(C)(C)C(=O)OC1=C(c2ccc(Cl)cc2Cl)C(=O)OC12CCCCC2
- outcome [1]: inactive
- outcome [2]: inactive
- outcome [3]: inactive
- AC50 [18]: 20.7 µM (active)
- outcome [4]: inactive
- outcome [5]: inactive
- outcome [6]: inactive
- outcome [7]: inactive
- outcome [8]: inactive
- outcome [9]: inactive
- outcome [10]: inactive
- outcome [11]: inactive
- outcome [12]: inactive
- outcome [14]: inactive
- outcome [15]: inactive
- outcome (Caspase-3 (Homo sapiens)): inactive
- outcome [16]: inactive
- AC50 [17]: 50 µM (active)
